Screening data deposited in PubChem by National Center for Advancing Translational Sciences (NCATS).
In the library only some 3.1% were active in any assay of this set; here they are far more common.
p53null 39C tox: qHTS Screen for Compounds that Selectively Target Cancer Cells with p53 Mutations: Cytotoxicity of p53 Null Cells at the Nonpermissive Temperature; H1299 p53-null (neo) cells, 39C, ATPlite viability, 24 h; Potency, µM (doses to about 46.1 µM), hits mostly cytotoxic; 55,000 compounds, 0.97% hits; AID 904, 2007; further: nearly all actives have a fitted effect of over 50% in size
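ATP-luminescence viability readout (ATPlite, 20 min RT) after 24 hr compound treatment at 39C of H1299-neo or H1299-p53A138V cells; titration up to 46 uM; normalized to DMSO and 100 uM tamoxifen; Hill-fit AC50.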
OvCa metastasis: Primary qHTS assay for Inhibitors of ovarian cancer metastasis using an organotypic tumor microenvironment (TME) model; 46,000 compounds, 0.1% hits; SKOV3ip1-GFP adhesion/invasion on 3D omental model, fluorescence; Potency, µM (doses to about 45.8 µM), actives largely listed as inhibitors; further: nearly all actives have a fitted effect of over 65% in size
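qHTS, 4-pt dose (0.36-46 umol/L); SKOV3ip1-GFP, 1,200 cells/well, no FBS; primary omental fibroblast/mesothelial co-culture 48 h pre-grown; 2 h RT + 16 h 37 C; PBS wash, 4% PFA; GFP count 488/509 nm.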
S16 viability: Cell viability qHTS assay in S16 Pmp22-F2sN cells; 43,000 compounds, 0.48% hits; S16 Pmp22-F2sN Schwann cells viability, CellTiter-Glo, 24 h; Potency, µM (doses to about 57.5 µM), usual class: cytotoxic; further: nearly all actives have a fitted effect of over 65% in size
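CellTiter-Glo counter-screen, qHTS, 1536-well. Cells: S16(c9) Pmp22-F2sN, 500-1,000/well in DMEM + 10% FBS. Cpd 23 nL pin transfer, 24 h, 37C/5% CO2. Read: luminescence, CCD imager.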
mTORC1 inh: Acumen qHTS Assay for Inhibitors of the mTORC1 Signaling Pathway in MEF (Tsc2-/-, p53-/-) Cells: Sytravon; Tsc2-/- p53-/- MEF, phospho-rpS6 immunofluorescence/PI, 24 h; Potency, µM (titrated, usually from 38.3 µM), actives largely listed as inhibitors; 44,000 compounds, 0.78% hits; AID 493208, 2011; further: nearly all actives have a fitted effect of over 50% in size
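Plate MEFs (Tsc2-/-, p53-/-, empty vector) in DMEM/10% FBS; after 24 h add compound, incubate 24 h at 37 degree Celsius; fix in PFA/TX-100, block, stain phospho-rpS6 and 10 uM PI; scan at 488 nm; report % positive cells.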
p53null 32C kill: qHTS Screen for Compounds that Selectively Target Cancer Cells with p53 Mutations: Cytotoxicity of p53 Null Cells at the Permissive Temperature. H1299-neo p53 null cells, ATP luminescence, 24 h, 32C. Potency, µM (titrated, usually from 46.1 µM), actives largely listed as cytotoxic. AID 903, 2007. 55,000 compounds, 0.62% hits; further: nearly all actives have a fitted effect of over 55% in size
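AC50 values derive from Hill modelling of qHTS concentration-response data (up to 46 uM) in H1299-neo cells. Cells were treated 24 h at 32C following overnight attachment at 37C; viability was read as cellular ATP.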
PMP22 txn: Cell-based coincidence reporter assay to measure PMP22 gene transcription in S16 Pmp22-F2sN cells - Primary screen; S16 Pmp22-F2sN Schwann cells (luciferase reporters placed in the Pmp22 gene), FLuc/NLuc coincidence luminescence, 24 h; Potency, µM (doses to about 57.5 µM), usual class: inhibitors; 43,000 compounds, 2% hits; AID 1508649, 2021; active means clear falling dose curves in both reporters; inconclusive means both reporters move, but less clearly or upward; inactive means either reporter flat; the % is the NLuc reporter signal
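Schwann cells carrying the coincidence reporter were exposed to library compounds for 24 h at 37C, then lysed and read for FLuc and, after quenching, NLuc luminescence on a CCD imager.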
NLuc sat counter: Biochemical NLuc saturation counterscreen for small molecule modulators of PMP22 gene expression - Nano-Glo assay; shares compounds with PMP22 txn; Secreted NLuc enzyme (filtered S16 cell medium), Nano-Glo luminescence; Potency, µM (highest dose often 57.5 µM), usual class: inhibitors; 690 compounds, 4% hits
NLuc Km ctr: Biochemical coelenterazine-based NLuc counterscreen for small molecule modulators of PMP22 gene expression - Km assay | Potency, µM (doses to about 57.5 µM), hits mostly inhibitors | 690 compounds, 5% hits | secreted NLuc enzyme, coelenterazine luminescence, Km conditions | AID 1508639, 2021 | shares compounds with PMP22 txn
FLuc counter: Biochemical FLuc counterscreen for small molecule modulators of PMP22 gene expression. shares compounds with PMP22 txn. purified P. pyralis FLuc, luminescence, 10 min. Potency, µM (top dose mostly 57.5 µM), most hits filed as inhibitors. 690 tested, under 10 active. AID 1508640, 2021
Target sequence (P08659 whole entry, looked up): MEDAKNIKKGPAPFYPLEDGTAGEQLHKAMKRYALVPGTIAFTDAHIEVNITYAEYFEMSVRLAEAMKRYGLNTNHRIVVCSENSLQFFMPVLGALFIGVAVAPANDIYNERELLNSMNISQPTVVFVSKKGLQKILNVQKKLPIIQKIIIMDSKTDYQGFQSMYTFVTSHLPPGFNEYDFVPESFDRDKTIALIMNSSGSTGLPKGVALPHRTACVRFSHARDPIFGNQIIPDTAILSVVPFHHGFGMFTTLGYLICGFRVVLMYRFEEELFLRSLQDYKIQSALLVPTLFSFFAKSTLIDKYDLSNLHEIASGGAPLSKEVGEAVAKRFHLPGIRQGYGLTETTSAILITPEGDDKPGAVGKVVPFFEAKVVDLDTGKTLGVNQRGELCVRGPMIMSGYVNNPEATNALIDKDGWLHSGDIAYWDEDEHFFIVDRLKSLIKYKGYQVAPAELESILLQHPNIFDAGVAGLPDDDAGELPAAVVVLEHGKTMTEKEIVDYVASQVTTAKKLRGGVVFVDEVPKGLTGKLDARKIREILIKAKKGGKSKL
S16 viab conf: Cell viability qHTS assay in S16 Pmp22-F2sN cells - Confirmatory screen. Potency, µM (top dose mostly 57.5 µM), actives largely listed as cytotoxic. S16 Schwann cells viability, CellTiter-Glo ATP luminescence, 24 h. shares compounds with PMP22 txn. AID 1508641, 2021. 690 compounds, 7% hits
PMP22 txn conf: Cell-based coincidence reporter assay to measure PMP22 gene transcription in S16 Pmp22-F2sN cells - Confirmatory screen. shares compounds with PMP22 txn. S16 Schwann cells Pmp22-F2sN, dual luciferase, 24 h. Potency, µM (highest dose often 57.5 µM), most hits filed as inhibitors. 690 compounds, 22% hits. AID 1508646, 2021; active means clear falling dose curves in both reporters; inconclusive means both reporters move, but less clearly or upward; inactive means either reporter flat; the % is the FLuc reporter signal
PMP22 prot conf: Cell-based HiBiT reporter assay to measure PMP22 protein expression in S16 Pmp22-HiBiT cells - Confirmatory screen; shares compounds with PMP22 txn; S16 Schwann cells Pmp22-HiBiT, luminescence, 48 h; Potency, µM (doses to about 27.9 µM), most hits filed as inhibitors; 95 tested, under 10 active
Target sequence (P25094 whole entry, looked up): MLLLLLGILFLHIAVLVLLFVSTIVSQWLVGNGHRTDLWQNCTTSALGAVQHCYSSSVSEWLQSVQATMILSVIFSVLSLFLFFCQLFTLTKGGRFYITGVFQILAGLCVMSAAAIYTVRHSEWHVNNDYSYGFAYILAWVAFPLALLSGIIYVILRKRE
Each line names hits and unclear results; the compound was inactive in the other large screens (follow-up assays come after a bar, where shown). Unless noted, the call rests on the fitted dose curve; in most records, active means well fitted curve in the direction sought with a large enough effect; inconclusive means small, poorly fitted or top-dose-only effect, or another doubt; inactive means no such curve, though single readings can be large; an effect the other way counts as inactive or inconclusive.

O=C(CSc1nccn1Cc1ccc(F)cc1)Nc1ccc2c(c1)OCCO2	mTORC1 inh inconclusive
CCOc1ccc(-c2nnc(SCC(=O)NCc3ccc(C)cc3)nc2-c2ccc(OCC)c(OC)c2)cc1OC	none
CCOC(=O)N1CCN(Cc2nc3cc(NC(=O)C(C)C)ccc3n2C(C)C)CC1	S16 viability inconclusive, mTORC1 inh inconclusive, PMP22 txn 6.3µM | NLuc sat counter inactive | NLuc Km ctr inactive | FLuc counter inactive | S16 viab conf inactive | PMP22 txn conf inactive
Cc1noc(/C=C/c2ccco2)c1S(=O)(=O)N1CCC(C(=O)Nc2ccc(F)c(Cl)c2)CC1	S16 viability inconclusive, PMP22 txn 12µM | NLuc sat counter inactive | NLuc Km ctr inactive | FLuc counter inactive | S16 viab conf inactive | PMP22 txn conf inactive
Cc1ccc2nc(NC(=O)CSc3nc4c(c(=O)n3-c3ccccc3)SCC4)sc2c1	none (no result: p53null 39C tox, S16 viability, mTORC1 inh, p53null 32C kill, PMP22 txn)
COC(=O)c1c(C)oc2ccc(N(C(=O)c3ccncc3)S(=O)(=O)c3c(C)cc(C)cc3C)cc12	PMP22 txn 3.8µM | NLuc sat counter inactive | NLuc Km ctr inactive | FLuc counter inactive | S16 viab conf inactive | PMP22 txn conf inconclusive
O=C(Nc1nnc(-c2ccco2)o1)c1cc(-c2ccccc2)nc2ccccc12	none (no result: p53null 39C tox, S16 viability, mTORC1 inh, p53null 32C kill, PMP22 txn)
CCCCCOc1ccc(/C=C/C(=O)Nc2sc(C(C)=O)c(C)c2C(=O)OCC)cc1OC	PMP22 txn 7.5µM | NLuc sat counter inactive | NLuc Km ctr inactive | FLuc counter inactive | S16 viab conf inactive | PMP22 txn conf inactive
O=C(CSc1ncc2c(n1)-c1ccccc1N(Cc1ccc(F)cc1)S2(=O)=O)NCCc1ccccc1	PMP22 txn 18µM | NLuc sat counter inactive | NLuc Km ctr inactive | FLuc counter inactive | S16 viab conf inconclusive | PMP22 txn conf inconclusive
Cc1c(-c2cccc3c(CCCOc4cccc5ccccc45)c(C(=O)O)n(Cc4cccnc4)c23)c(COc2ccc(N3CCN([S+](=O)([O-])N(C)C)CC3)cc2)nn1C	none (no result: p53null 39C tox, S16 viability, mTORC1 inh, p53null 32C kill, PMP22 txn)
CC(C=CC1=C(C)CCCC1(C)C)=CC=CC(C)=CC(=O)O	none (no result: p53null 39C tox, S16 viability, mTORC1 inh, p53null 32C kill, PMP22 txn)
COc1ccc(-n2c(SCC(=O)NCc3ccc(Cl)cc3)nc3ccsc3c2=O)cc1	PMP22 txn 16µM | NLuc sat counter inactive | NLuc Km ctr inactive | FLuc counter inactive | S16 viab conf inactive | PMP22 txn conf inactive
CCCCCn1c(=N)n(CC(O)COc2cccc(C)c2)c2ccccc21 (centres undefined)	p53null 39C tox inconclusive, OvCa metastasis inconclusive, S16 viability inconclusive, mTORC1 inh 3.7µM, p53null 32C kill inconclusive, PMP22 txn 18µM | NLuc sat counter inactive | NLuc Km ctr inactive | FLuc counter inactive | S16 viab conf 22µM | PMP22 txn conf 16µM
NC(=O)[C@@H](CCC(F)(F)F)N(Cc1ccc(-c2ncon2)cc1F)S(=O)(=O)c1ccc(Cl)cc1	none (no result: p53null 39C tox, S16 viability, mTORC1 inh, p53null 32C kill, PMP22 txn)
CCN1CCN(c2nc3c(S(=O)(=O)c4ccc(C)cc4)nnn3c3ccsc23)CC1	PMP22 txn 16.8µM | NLuc sat counter inactive | NLuc Km ctr inactive | FLuc counter inactive | S16 viab conf inactive | PMP22 txn conf inactive
Cc1ccc(CNC(=O)c2nc(SCc3ccc(C)cc3)ncc2Cl)cc1	PMP22 txn inconclusive
COc1ccc(N(CC(=O)Nc2cc(OC)cc(OC)c2)S(=O)(=O)c2c(C)noc2C)cc1	PMP22 txn inconclusive
CCOC(=O)[C@@H](N)CCC(=O)N[C@@H](CSCc1ccccc1)C(=O)N[C@@H](C(=O)OCC)c1ccccc1	none (no result: p53null 39C tox, S16 viability, mTORC1 inh, p53null 32C kill, PMP22 txn)
CCCCn1c(=O)n(Cc2ccccc2F)c(=O)c2[nH]c(Cc3ccc(NC(C)=O)cc3)nc21	none (no result: p53null 39C tox, S16 viability, mTORC1 inh, p53null 32C kill, PMP22 txn)
CCCc1oc2ccc(NS(=O)(=O)c3ccc(OC)cc3)cc2c1C(=O)OCC	p53null 39C tox inconclusive, mTORC1 inh 4.14µM, PMP22 txn 13.4µM | NLuc sat counter inactive | NLuc Km ctr inconclusive | FLuc counter inactive | S16 viab conf inactive | PMP22 txn conf inactive
Cc1ccc(S(=O)(=O)Cc2ccc(C(=O)N3CCN(c4cccc(C)c4C)CC3)o2)cc1	mTORC1 inh inconclusive, PMP22 txn 14µM | NLuc sat counter inactive | NLuc Km ctr inactive | FLuc counter inactive | S16 viab conf inactive | PMP22 txn conf inconclusive
COC(=O)c1ccccc1NC(=O)c1nc(S(=O)(=O)Cc2cccc(C)c2)ncc1Cl	S16 viability inconclusive, PMP22 txn 5.3µM | NLuc sat counter inactive | NLuc Km ctr 3.9µM | FLuc counter inactive | S16 viab conf inconclusive | PMP22 txn conf 7.3µM | PMP22 prot conf inactive
